Our source for the Potency values is PubChem BioAssay (Tox21).

Structures are written as SMILES. Calls of active or inactive are those of the source. A call without a number means that no potency is given here. Calls follow the shape of the full dose curve.
Potency is read from the fitted curve at half-maximal effect.

For this assay, the target named is Acetylcholinesterase (Homo sapiens) (UniProt P22303). Nature of the assay: Acetylcholinesterase (AChE) small molecule antagonists: enzyme-based qHTS assay with human liver microsomes (AID 1347399). Also: nearly all actives have a fitted effect of over 60% in size. As to conditions: Potency: qHTS inhibition; series mostly up to 115 µM. From the text: National Center for Advancing Translational Sciences [NCATS]
Sequence of Acetylcholinesterase (Homo sapiens) (P22303 whole entry, looked up): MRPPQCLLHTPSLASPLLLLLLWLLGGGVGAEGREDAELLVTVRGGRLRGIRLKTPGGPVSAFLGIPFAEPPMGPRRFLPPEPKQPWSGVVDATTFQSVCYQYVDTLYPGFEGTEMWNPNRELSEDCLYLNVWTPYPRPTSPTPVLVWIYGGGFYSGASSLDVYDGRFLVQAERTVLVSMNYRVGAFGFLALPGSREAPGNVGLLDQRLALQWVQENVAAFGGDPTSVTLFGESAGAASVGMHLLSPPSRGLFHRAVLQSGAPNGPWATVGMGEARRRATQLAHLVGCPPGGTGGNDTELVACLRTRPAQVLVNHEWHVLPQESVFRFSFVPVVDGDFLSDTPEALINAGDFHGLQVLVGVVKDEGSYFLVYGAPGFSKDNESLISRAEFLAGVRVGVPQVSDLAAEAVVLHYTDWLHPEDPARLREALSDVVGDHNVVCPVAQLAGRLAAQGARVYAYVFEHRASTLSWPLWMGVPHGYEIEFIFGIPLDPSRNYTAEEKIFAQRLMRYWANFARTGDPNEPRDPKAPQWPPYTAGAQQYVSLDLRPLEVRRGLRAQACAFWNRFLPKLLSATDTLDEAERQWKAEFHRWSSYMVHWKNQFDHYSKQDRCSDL
Division of Preclinical Innovation [DPI]
U.S. Environmental Protection Agency [EPA]
National Institutes of Environmental Health Sciences [NIEHS]
National Toxicology Program [NTP]
U.S. Food and Drug Administration [FDA]
Acetylcholinesterase (AChE) is the primary cholinesterase in the body that hydrolyzes a key neurotransmitter, acetylcholine. Inhibition of AChE activity can lead to neurotoxicity. The known inhibitors include organophosphorous pesticides (OP), chemical warfare agents, drugs, and various phytochemicals. Some compounds like OP compounds may need metabolic activation to be active AChE inhibitors. The cytochrome P450 (CYP) superfamily in the human microsomes is responsible for the metabolism of various endogenous and exogenous compounds.
An enzyme-based assay with the recombinant human AChE, human liver microsomes and Amplite Colormetric acetylcholinesterase assay kit (AAT Bioquest, Sunnyvale, CA) was used to evaluate compounds in the Tox21 10K library that need metabolic activation for AChE inhibition. The assay uses 5, 5-dithiobis-(2-nitrobenzoic acid) (DTNB) to quantify the thiocholine produced from the hydrolysis of acetylthiocholine by AChE.
Tox21 Assay Protocol Summary:
For the enzyme-based AChE assay with microsomes addition, a mixture of human AChE (50 mU/mL) and human liver microsomes (0.25 mg/mL, final concentration) in 3 uL/well was dispensed into black, clear-bottom 1536-well plates using a Multidrop Combi dispenser (Thermo Scientific, MA). Then, 23 nL of compound or DMSO (vehicle control) was transferred into the assay plates by a Pintool Station (Wako Automation, CA). Following compound addition, 1 uL of NADPH (0.25 mg/mL, final concentration) was transferred to the assay plate by a Flying Reagent Dispenser (Beckman Coulter, CA). The plates were incubated for 30 min at 37 C and 5% CO2, followed by the addition of 4 uL of colorimetric detection cocktail solution (DTNB, acetylthiocholine) into each well using a Flying Reagent Dispenser (Beckman Coulter, CA) and then 10 min incubation at room temperature.
A general note: qHTS replaces the single test concentration by a dilution series.
Turning to `ClCCCCBr`, the Potency entry was “inactive”.
As for `Nc1ccc([N+](=O)[O-])cc1[N+](=O)[O-]`, the entry is “inactive”; as for `CCO[C@H]1O[C@@H]2OC3(C)CC[C@H]4[C@H](C)CC[C@@H]([C@H]1C)[C@@]24OO3`, “inactive”.
Turning to `c1ccoc1`, the Potency result is “inactive”.
As to `ClCc1cccc(Cl)c1`, the Potency result was “inactive”.
As for `COP(=S)(OC)Oc1cc(Cl)c(I)cc1Cl`, the entry is “inactive”; as for `CC(C)O.CC(C)O.OCCN(CCO)CCO.OCCN(CCO)CCO.[Ti]`, “inactive”.
As for `Cc1ccc2ccccc2c1`, the entry is “inactive”.
Turning to `CN1C[C@H](CNC(=O)OCc2ccccc2)C[C@@H]2c3cccc4c3c(cn4C)C[C@H]21`, the Potency is 30.9 µM (active).
As for `CC(C)(OO)c1ccccc1`, the entry is “inactive”; as for `COC(N)=O`, “inactive”; as for `Cc1c(F)c(F)c(COC(=O)C2C(/C=C(\Cl)C(F)(F)F)C2(C)C)c(F)c1F` (stereo not given), “inactive”.
The result for `O=C(Nc1ccccc1)Nc1cnns1` reads “inactive”; that for `Nc1nc(N)nc(N)n1`, “inactive”.
As for `CC(=O)[C@H]1CC[C@H]2[C@@H]3CC[C@H]4C[C@](C)(O)CC[C@]4(C)[C@H]3CC[C@]12C`, the entry is “inactive”; as for `Nc1ccc(N=Nc2ccc(-c3ccc(N=Nc4c(S(=O)(=O)O)cc5cc(S(=O)(=O)O)c(N=Nc6ccccc6)c(O)c5c4N)cc3)cc2)c(N)c1`, “inactive”; as for `CCC(Cl)CCl` (stereo not given), “inactive”.
Consider `Clc1cc(Cl)c(Cl)c(Cl)c1`, for which the Potency result was “inactive”.
The result for `COC(=O)C(Br)CBr` (stereo not given) reads “inactive”.
With `NC(=O)C(Cl)(Cl)Cl`, the Potency result was “inactive”.
On to `Cc1ccc(N)cc1C`, for which the Potency entry was “inactive”.
As for `CCCCOC(=O)c1ccccc1C(=O)OCc1ccccc1`, the entry is “inactive”; as for `CN(C)c1ccc(N(C)C)cc1`, “inactive”.
The result for `CC(C)(C)C(O)C(Oc1ccc(Cl)cc1)n1cncn1` (stereo not given) reads “inactive”; that for `CCOC(=O)COc1cc(-c2nn(C)c(OC(F)F)c2Cl)c(F)cc1Cl`, “inactive”; that for `NC(=O)CI`, “inactive”.
As for `C[C@H]1CNCCc2ccc(Cl)cc21`, the entry is “inactive”; as for `C=COC(C)=O`, “inactive”.
As to `CCCCc1c(C)nc(NCC)nc1OS(=O)(=O)N(C)C`, the Potency entry was “inactive”.
For the molecule `Brc1ccc(Oc2ccccc2)cc1`, the Potency entry is “inactive”.
As for `CCCCCCCCCCOC(=O)c1ccccc1C(=O)OCCCCCCCCCC`, the entry is “inactive”; as for `CS/C(C)=N/OC(=O)N(C)SN(C)C(=O)O/N=C(\C)SC`, 31.7 µM (active).
As for `C=CC(=O)OCCCCO`, the entry is “inactive”; as for `O=C(CBr)OCc1ccccc1`, “inactive”.
As for `Sc1ccccc1Cl`, the entry is “inactive”; as for `C(=NC1CCCCC1)=NC1CCCCC1`, “inactive”.
As for `O=S1(=O)OC(c2cc(Br)c(O)c(Br)c2)(c2cc(Br)c(O)c(Br)c2)c2ccccc21`, the Potency entry was “inactive”.
`O=C(CBr)Nc1ccc(Cl)cc1C(=O)c1ccccc1F`: the Potency entry was “inactive”.
As for `COc1cc(CC(C)N)cc2c1OCO2` (stereo not given), the entry is “inactive”; as for `Cn1cc[n+](C)c1` (tested in a mixture with another compound), “inactive”.
